Assay results reported in PubChem BioAssay (NCATS).
Records with an inconclusive call do not appear. Entries that show only a call come without a potency. Unmarked numbers belong to inactive results. Calls of active or inactive are those of the source. Calls come from the whole dose curve; as a rule, active = well fitted curve in the direction sought with a large enough effect; inconclusive = small, poorly fitted or top-dose-only effect, or another doubt; inactive = no such curve, though single readings can be large; an effect the other way counts as inactive or inconclusive.

Experiments:
[1] = Primary qHTS for inhibitors of nuclear receptor binding SET domain protein 2 (NSD2) in an isogenic RCH-ACV NSD2 p.E1099K mutant (9B) (AID 1645876); note: nearly all actives have a fitted effect of over 70% in size; note: potency is the fitted concentration of half-maximal effect
[2] = Primary qHTS for inhibitors of nuclear receptor binding SET domain protein 2 (NSD2) in an RCH-ACV wild type WT cells (2C) (AID 1645877); note: nearly all actives have a fitted effect of over 70% in size; note: potency is the fitted concentration of half-maximal effect
[3] = biological target: Glutathione peroxidase 1 (Homo sapiens) (UniProt P07203); experiment: Primary qHTS Assay for Inhibitors of Recombinant Selenoprotein Glutathione Peroxidase 1 (GPX1) (AID 1845191); note: nearly all actives have a fitted effect of over 65% in size
Chain of Glutathione peroxidase 1 (Homo sapiens) (P07203 whole entry, looked up): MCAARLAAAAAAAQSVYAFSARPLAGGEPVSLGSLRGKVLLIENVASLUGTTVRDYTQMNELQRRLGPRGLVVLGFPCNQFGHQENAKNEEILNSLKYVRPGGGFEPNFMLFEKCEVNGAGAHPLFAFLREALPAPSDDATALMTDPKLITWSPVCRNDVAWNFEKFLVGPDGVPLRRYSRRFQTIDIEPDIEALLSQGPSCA
Summary of the method: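 GR-coupled readout: NADPH consumption tracked by fluorescence, ex 340/em 450 nm, at t=0 and after 15 min at RT. Final mix 10 nM GPX1, 1 mM GSH, 0.5 mM CHP, 0.5 mM NADPH, 100 nM GR, 0.01% BSA, following 30 min enzyme–compound preincubation.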

## C=C1C(O)CC2C(C(=O)O)=COC(O[C@@H]3O[C@H](COC(=O)/C=C/c4ccc(O)cc4)[C@@H](O)[C@H](O)[C@H]3O)C12 (stereo not given in full)
[1]
  Potency: inactive
[2]
  Potency: inactive
[3]
  Potency: inactive

## C=C(C)C1CCC2(C(=O)O[C@@H]3O[C@H](CO[C@@H]4O[C@H](CO)[C@@H](O)[C@H](O)[C@H]4O)[C@@H](O)[C@H](O[C@@H]4O[C@@H](C)[C@H](O)[C@@H](O)[C@H]4O)[C@H]3O)CCC3(C(=O)O)C(CCC4C5(C)CCC(O)C(C)(C)C5CCC43C)C12 (stereo not given in full)
[1]
  outcome: inactive [at 9.23 µM]
[2]
  outcome: inactive [at 9.23 µM]
[3]
  Potency: inactive

## CC1=CC2C(CC1OC1OC(CO)C(O)C(O)C1O)C(C)CC(=O)C2C(C)C (stereo not given)
[1]
  Potency: inactive
[2]
  Potency: inactive
[3]
  Potency: inactive

## CC(C)=CCC/C(C)=C/Cc1ccc(O)c(C2OC(=O)c3cc(C(=O)O)cc(O)c32)c1O (stereo not given)
[1]
  Potency: inactive
[2]
  Potency: inactive
[3]
  Potency: inactive

## COC(=O)C[C@H]1[C@]2(C)C3=C(C)[C@H](c4ccoc4)C[C@H]3O[C@@H]2[C@H](OC(C)=O)C2[C@](C)(C(=O)OC)C=CC(=O)[C@@]21C (stereo not given in full)
[1]
  Potency: inactive
[2]
  Potency: inactive
[3]
  Potency: inactive

## CC1(C)CC[C@]23CO[C@@]4(CCC5[C@@]6(C)CC[C@H](O[C@@H]7OC[C@H](O[C@@H]8O[C@H](CO)[C@@H](O)[C@H](O)[C@H]8O)[C@H](O)[C@H]7O[C@@H]7O[C@H](CO)[C@@H](O[C@@H]8O[C@H](CO)[C@@H](O)[C@H](O)[C@H]8O)[C@H](O)[C@H]7O)[C@@](C)(CO)C6CC[C@@]5(C)[C@]4(C)C[C@H]2OC2OCC(O)C(O)C2O)C3C1 (stereo not given in full)
[1]
  Potency: 0.688 µM (active)
[2]
  Potency: 1.09 µM (active)
[3]
  activity, negative = inhibition: -19.2% [at 9.52 µM]

## C[C@@H]1[C@H]2[C@H](O[C@@H]3O[C@H](CO)[C@@H](O)[C@H](O)[C@H]3O)OC=C(C(=O)O)[C@H]2C[C@@H]1O
[1]
  Potency: inactive
[2]
  Potency: inactive
[3]
  Potency: inactive

## C[C@@H]1O[C@@H](O[C@@H]2[C@@H](O)[C@H](O[C@H]3[C@H](O[C@H]4CC[C@@]5(C)C(CC[C@]6(C)C5CC=C5[C@@H]7CC(C)(C)CC[C@]7(C(=O)O[C@@H]7O[C@H](CO)[C@@H](O)[C@H](O)[C@H]7O[C@@H]7O[C@@H](C)[C@H](O[C@@H]8O[C@@H](C)[C@H](O)[C@@H](O)[C@H]8O)[C@@H](O)[C@H]7O)CC[C@]56C)[C@@]4(C)CO)O[C@H](C(=O)O)[C@@H](O)[C@@H]3O)O[C@H](CO)[C@H]2O)[C@H](O)[C@H](O)[C@H]1O (stereo not given in full)
[1]
  activity change, negative = viability loss: -0.268% [at 9.23 µM]
[2]
  activity change, negative = cell killing: -3.64% [at 9.23 µM]
[3]
  activity, negative = inhibition: -4.58% [at 9.52 µM]

## C=C1CC[C@@H]2[C@](C)(CO[C@@H]3O[C@H](CO)[C@@H](O)[C@H](O)[C@H]3O)[C@H](O)CC[C@@]2(C)[C@@H]1C/C=C1/C(=O)OC[C@H]1O
[1]
  Potency: inactive
[2]
  Potency: inactive
[3]
  Potency: inactive

## COC(=O)CC(O)C1OC(c2ccccc2)C(O)C1O (stereo not given)
[1]
  Potency: inactive
[2]
  Potency: inactive
[3]
  Potency: inactive

## C[C@@H]1O[C@@H](O[C@H]2[C@H](O)[C@@H](O)[C@H](OC[C@H]3O[C@@H](OC(=O)[C@]45CCC(C)(C)C[C@H]4C4=CCC6[C@@]7(C)CC[C@H](O[C@@H]8OC[C@H](O)[C@H](O[C@@H]9O[C@H](CO)[C@@H](O)[C@H](O)[C@H]9O)[C@H]8O)[C@@](C)(CO)C7CC[C@@]6(C)[C@]4(C)CC5)[C@H](O)[C@@H](O)[C@@H]3O)O[C@@H]2CO)[C@H](O)[C@H](O)[C@H]1O (stereo not given in full)
[1]
  activity change, negative = viability loss: 0.607% [at 9.23 µM]
[2]
  outcome: inactive [at 9.23 µM]
[3]
  activity, negative = inhibition: -7.31% [at 9.52 µM]

## COc1ccc(-c2c(-c3cc(C(=O)O)ccn3)ncn2C)cc1
[1]
  Potency: inactive
[2]
  Potency: inactive
[3]
  Potency: inactive

## C/C=C/C=C/C(=O)N1CC[C@]23c4ccccc4N[C@H]4N(C)c5cccc6c5[C@@]42CCN([C@H]6C2OC2(C)C)[C@H]13 (stereo not given in full)
[1]
  Potency: inactive
[2]
  Potency: inactive
[3]
  Potency: inactive

## O=C(/C=C\n1cnc(-c2cc(C(F)(F)F)cc(C(F)(F)F)c2)n1)N1CC(F)(F)C1
[1]
  Potency: 0.934 µM (active)
[2]
  Potency: 0.833 µM (active)
[3]
  Potency: inactive

## CC1OC(OC2C(C)OC(OC3C(O)C(CO)OC(O[C@H]4CC[C@@]5(C)C(CC[C@]6(C)C5CC=C5C7[C@@H](C)[C@H](C)CC[C@]7(C(=O)O)CC[C@]56C(=O)O)C4(C)C)C3O)C(O)C2O)C(O)C(O)C1O (stereo not given in full)
[1]
  activity change, negative = viability loss: -0.763% [at 9.23 µM]
[2]
  activity change, negative = cell killing: -0.67% [at 9.23 µM]
[3]
  Potency: inactive
